Screening results as filed in PubChem BioAssay.
Only some compounds are listed: those with a hit (about 2.6% of all), similar ones and a draw of the others.
Cardio protect: modulators protecting cardiomyocytes from myocardial damage; H9c2 cardiomyocytes, H2O2 injury protection, ATPLite, 2 h; protection from H2O2 cell death, % at 20 µM; 360,000 compounds, 0.63% hits; AID 588492;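 active means compounds giving at least 50% protection of heart cells from peroxide-induced death in the single-dose screen, raw or plate-pattern-corrected value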;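 further: 0% = DMSO wells with peroxide and 100% = DMSO wells without peroxide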
Jurkat NFkB inh: lowers PMA/ionomycin-induced NF-kB signal in Jurkat cells; PMA/ionomycin-induced NF-kB luciferase reporter, luminescence; inhibition, % at 4 µM; 330,000 compounds, 0.53% hits; in the data active means inhibition above about 50%
NR2F2 inh: inhibitors of human COUP-TFII (NR2F2). HEK293T NGFI-A luciferase reporter, luminescence. 370,000 compounds, 0.7% hits. inhibition, % at 8.6 µM. AID 686940. P24468;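 active means inhibition above a per-plate cutoff, mean inhibition of test wells between control levels plus 3 SD, cut at about 38% in these data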;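 further: cells cotransfected with COUP-TFII expression vector driving the NGFI-A reporter; 0% = median of COUP-TF2 test wells and 100% = reporter-only cells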
Target sequence (P24468 whole entry, looked up): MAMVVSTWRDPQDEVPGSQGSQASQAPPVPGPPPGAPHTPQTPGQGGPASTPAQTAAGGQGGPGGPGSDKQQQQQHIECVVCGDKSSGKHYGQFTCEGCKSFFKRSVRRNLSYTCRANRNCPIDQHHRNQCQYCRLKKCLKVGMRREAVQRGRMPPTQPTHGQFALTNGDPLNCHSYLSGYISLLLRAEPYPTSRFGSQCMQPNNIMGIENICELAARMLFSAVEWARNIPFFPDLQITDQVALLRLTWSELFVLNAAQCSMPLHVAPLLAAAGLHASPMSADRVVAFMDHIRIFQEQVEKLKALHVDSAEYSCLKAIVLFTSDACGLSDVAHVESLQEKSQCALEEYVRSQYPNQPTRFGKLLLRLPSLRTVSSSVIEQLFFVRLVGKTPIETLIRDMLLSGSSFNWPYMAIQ
H9c2 TAG inh: inhibitors of triacylglycerol accumulation; inhibition, % at 12.5 µM; 230,000 compounds, 0.66% hits; H9c2 cells, Nile Red lipid (TAG) fluorescence; cells loaded with 200 µM oleic acid; AID 651582;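 active means pattern-corrected inhibition of lipid staining of at least 50% with the nuclear-stain viability signal not falling by more than 50%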;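 further: 0% = DMSO wells and 100% = triacsin C control wells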
697 NFkB inh: inhibitors of the PMA/ionomycin-induced NF-kB reporter in 697 B cells; 697 B-cell NF-kB luciferase reporter, 16 h; 330,000 compounds, 0.33% hits; inhibition, % at 4 µM; in the data active means inhibition above about 35%
Gli-Sufu antag: blocks Gli-Sufu signaling in a luciferase reporter; Sufu-KO-LIGHT fibroblasts, Gli luciferase reporter luminescence; inhibition, % at 5 µM; 340,000 compounds, 0.74% hits; AID 588413;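 active means inhibition above about 55%, limit read from the data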;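 further: 0% = DMSO-treated cells and 100% = wells with medium but no cells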
Gli antag conf: Gli-SUFU antagonism confirmation, single concentration. shares compounds with Gli-Sufu antag. Sufu-KO-LIGHT cells, Gli luciferase reporter, luminescence. inhibition, % at 5 µM. 2,500 compounds, 40% hits;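 active means mean inhibition at 5 µM reaching about 45%, limit read from the data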;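 further: plate controls were DMSO-treated cells for no effect and wells lacking cells for full effect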
Gli cytotox: cytotoxicity counter-screen for Gli-SUFU antagonists; shares compounds with Gli-Sufu antag; cytotoxicity, % at 5 µM; 2,500 compounds, 32% hits; Sufu-KO-LIGHT cells cytotoxicity, ATP luminescence;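 active means mean cytotoxicity at 5 µM above about 25%, limit read from the data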;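 further: cells exposed to compound overnight for roughly 16 to 18 hours; plate controls were DMSO wells with cells for no effect and medium without cells for full effect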
Wnt3a cs: inhibits Wnt3a reporter, counter-screen for Gli-SUFU antagonists; shares compounds with Gli-Sufu antag; Wnt-LIGHT cells, Wnt3a-driven luciferase reporter, luminescence; inhibition, % at 6.25 µM; 2,500 compounds, 20% hits; AID 651995;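 active means mean inhibition above about 25%, limit read from the data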
Active calls of the source: *; / = not tested or not shown.

SMILES | Cardio protect | Jurkat NFkB inh | NR2F2 inh | H9c2 TAG inh | 697 NFkB inh | Gli-Sufu antag | Gli antag conf | Gli cytotox | Wnt3a cs
COc1ccc2oc(=N)c(C(=O)Nc3ccccc3)cc2c1 | -8.8 | -121.6 | -35.4 | 3.8 | -171.8 | 5.5 | / | / | /
Cc1sc2ncnc(NCC3CCCO3)c2c1C (stereo not drawn) | -5.8 | 13.2 | 10.6 | / | 5.6 | 21.7 | / | / | /
C/C(=N\NC(=O)Cn1ccc(C(F)(F)F)n1)c1ccc2c(c1)OCO2 | -15.5 | -8.4 | -7.1 | -8.2 | 1.3 | -0.8 | / | / | /
CCCCCCCCN1C(=O)[C@@H](CC(=O)NCc2ccc(OC)c(OC)c2)C[C@@]2(C(=O)OC)C1=C[C@H](C(C)C)O[C@@H]2C1CC1 | / | / | 16.2 | / | / | / | / | / | /
COc1ccc(C2=Nn3c(nnc3-c3ccccc3OC)SC2)cc1OCC1CC1 | -4.0 | -2.4 | -94.5 | 25.5 | -75.3 | 64.9* | 59.5* | 64.7* | -104.8
O=c1[nH]c(=O)n(Cc2ccco2)c2c1C(C(F)(F)F)(C(F)(F)F)N=C(c1ccc(F)cc1)N2 | -11.0 | 23.6 | -9.2 | / | -19.4 | 51.2 | 64.7* | 15.7 | 62.2*
COc1cccc(N(CC(=O)Nc2cccc(C(C)=O)c2)S(C)(=O)=O)c1 | -4.8 | -11.8 | -8.1 | / | 0.5 | 77.4* | 12.4 | 16.1 | -21.3
O=C(OCC#CCSc1nnc(-c2cccc3ccccc23)o1)C1CCC1 | / | / | -8.2 | / | / | / | / | / | /
O=C(NN=C/C=C/c1ccco1)c1cc(-c2ccc(Cl)cc2)n[nH]1 | / | / | 3.1 | / | / | / | / | / | /
Cc1nc2ncccn2c1-c1csc(Nc2ccc(O)cc2)n1 | 20.4 | 3.1 | -85.4 | 25.2 | 2.6 | 55.2* | 51.5* | 18.8 | -35.1
Cc1cc(Oc2cccnc2)ccc1NC(=O)Cc1c(C)[nH]c2ccccc12 | / | / | -21.4 | / | / | / | / | / | /
CCc1ccc(CNC(=O)CCCC(=O)n2nc(C)c3ccccc32)cc1 | -2.3 | -1.6 | 18.9 | / | -18.5 | 56.9* | 17.3 | 22.9 | 3.7
CCOc1ccc(Oc2ccc(NS(=O)(=O)c3cc(C(=O)O)ccc3Cl)cc2)cc1 | -4.8 | -6.1 | -7.1 | -16.6 | 11.9 | -0.2 | / | / | /
COc1ccccc1CNC(=O)[C@H](C)N1C(=O)N2CCc3c([nH]c4ccccc34)[C@@]2(C)C1=O | -9.3 | 11.2 | 6.0 | / | 2.3 | 65.9* | 34.1 | 5.4 | 1.8
NC(=O)c1ccc(N2CCN(c3ccccc3F)CC2)c([N+](=O)[O-])c1 | -9.1 | 5.9 | 3.1 | -13.2 | 3.8 | 57.0* | 20.8 | 13.3 | -6.9
O=C1/C(=C/c2ccccc2)SC(=S)N1CCCC(=O)N1CCCCC1CCO (stereo not drawn) | -13.7 | 12.4 | -12.6 | / | -18.1 | 59.4* | 24.6 | 1.9 | -4.4
CCOC(=O)C1=C(COC(=O)c2cc([N+](=O)[O-])ccc2Cl)NC(=O)NC1C (stereo not drawn) | 3.1 | / | -5.6 | 3.8 | / | / | / | / | /
CC(C)[C@@H]1OC(=O)[C@@H]2CCCN2C(=O)[C@H](C)OC(=O)[C@H](C)[C@@H](C(C)C)NC(=O)[C@@H]2CCCN2C(=O)[C@H]([C@H](C)Cc2ccccc2)NC(=O)[C@@H]2CCCN2C(=O)[C@@H](C(C)C)N(C)C1=O | / | / | 8.5 | / | / | / | / | / | /
COC(=O)Cc1[nH]n(-c2nc3ccccc3s2)c(=O)c1C(C)=Nc1ccc(Cl)cc1 | -7.6 | 12.4 | -17.4 | 1.2 | -3.2 | 85.9* | 92.5* | 18.2 | 103.9*
CCN1C(=O)/C(=C\N(C)C)NC1=S | 13.4 | -2.6 | 11.7 | 9.4 | 13.0 | -18.3 | / | / | /
COc1ccc(/C=C(/NC(=O)c2ccccc2)C(=O)N/N=C/c2ccc3c(c2)OCO3)cc1OC | 29.0 | / | 1.7 | / | / | 83.8* | 18.4 | -0.4 | -7.0
O=C(c1ccc(-c2ccccc2)cc1)C1CCCN(Cc2ccncc2)C1 (stereo not drawn) | -23.5 | 5.2 | 25.2 | -24.7 | -8.5 | 52.0 | 27.7 | 12.1 | -38.7
Cn1c(SCC(=O)N(Cc2ccccc2)C(C)(C)C)nc2ccccc21 | -3.2 | -19.4 | / | / | -48.6 | 57.9* | 14.5 | 4.0 | -14.7
COc1ccc(CCNC(=O)C2CCC(CNS(=O)(=O)c3ccccc3)CC2)cc1OC (stereo not drawn) | / | 4.0 | / | / | 20.3 | / | / | / | /
CC(=O)Nc1cc(-c2nn(CC(=O)N3CCCCC3)c(=O)c3ccccc23)ccc1N1CCOCC1 | 3.5 | -10.1 | 1.5 | / | -28.2 | 50.7 | 15.6 | 8.9 | -24.8
SMILES | Cardio protect | Jurkat NFkB inh | NR2F2 inh | H9c2 TAG inh | 697 NFkB inh | Gli-Sufu antag | Gli antag conf | Gli cytotox | Wnt3a cs
CC(C)N1C/C(=C/c2cccnc2)C(=O)/C(=C/c2cccnc2)C1 | -6.2 | / | -17.5 | / | / | 20.0 | / | / | /
COC(=O)[C@]12C[C@H](CC(=O)NCCc3ccccc3OC)C(=O)N(Cc3ccc(Cl)cc3Cl)C1=C[C@H](COCc1ccccc1)O[C@@H]2C | / | / | -1.5 | / | / | / | / | / | /
CC(C)OP(=O)(Nc1cccc2ccccc12)OC(C)C | -3.7 | 1.5 | 7.6 | -18.9 | -8.4 | 34.2 | / | / | /
Cc1ccccc1Cn1ccc(NC(=O)CCSc2nc(-c3ccco3)cc(C(F)(F)F)n2)n1 | -4.0 | 2.1 | 15.4 | 32.8 | 17.6 | -1.8 | / | / | /
S=C(NCCc1ccccc1)Nc1ccc(Cl)cc1Cl | -22.1 | 4.6 | -1.7 | / | -1.3 | 65.3* | 13.4 | 10.3 | -30.0
CC(C)(C)n1ncc2c(=O)n(Cc3cccc(Cn4cnc5c(cnn5C(C)(C)C)c4=O)c3F)cnc21 | -19.0 | -2.4 | -16.0 | -34.3 | -0.6 | 77.0* | 78.1* | 37.7* | 17.8
COc1cc(/C=C/C=C2/CC/C(=C/C=C/c3ccc(O)c(OC)c3)C2=O)ccc1O | 26.6 | / | -10.6 | 9.7 | / | -19.8 | / | / | /
Cc1ccc(CN2CC=CS2(=O)=O)cc1 | / | / | -11.5 | / | / | / | / | / | /
Cc1c(C(=O)O)sc2nc(C)n(C)c(=O)c12 | 5.1 | -12.3 | 14.1 | / | -4.6 | 95.6* | 26.7 | 20.7 | 17.4
COc1ccc(Cl)cc1C(=O)Nc1ccccc1N1CCN(C(=O)C(C)C)CC1 | -0.3 | -12.4 | 17.4 | 13.8 | 2.8 | 50.5 | 24.1 | 34.0* | -54.5
O=C1c2[nH]nc(-c3ccccc3)c2C(c2cccc(C(F)(F)F)c2)N1c1ccccc1 (stereo not drawn) | / | / | 9.1 | / | / | / | / | / | /
CC[C@@H](CCCc1ccccc1OC)CCS(=O)(=O)C(C)(C)C | / | / | 2.2 | / | / | / | / | / | /
COc1cc(Cl)ccc1OCc1cc(C(=O)NCC(C)c2ccccc2)no1 (stereo not drawn) | 0.4 | -4.1 | 9.9 | / | 13.6 | 0.8 | / | / | /
Cc1nn(-c2ccccc2)c2sc(C(=O)N3CCN(C(c4ccccc4)c4ccc(Cl)cc4)CC3)cc12 (stereo not drawn) | / | / | -17.7 | / | / | / | / | / | /
O=C(CCn1nnc(-c2cccs2)n1)NCc1ccco1 | / | / | -12.1 | / | / | / | / | / | /
